# From publication PMC4552634, “A New Set of Chemical Starting Points with Plasmodium falciparum Transmission-Blocking Potential for Antimalarial Drug Discovery” (PLoS ONE, 2015)
# Out of some 13,000 compounds screened, about 3,200 (25%) showed an effect of 50% or more. The list shows a part of the results.
# Tested on: P. falciparum stage V gametocytes
# Set-up: BacTiter-Glo ATP luminescence viability of purified stage V gametocytes in 384-well plates, per cent inhibition versus DMSO
# Conditions: 48 h, 5 µM; inhibitor
row,Compound,% Inhibition [%]
1,CC(C)(C)c1nn(-c2ccccc2)c2[nH]c(=O)c(CNCc3ccc4c(c3)OCO4)cc12 [TCMDC-123910],11.81
2,Cc1cc(CN2CCC(N3CC(c4ccccc4)(c4ccccc4)OCC3=O)C2)ccc1O (stereo not shown) [TCMDC-136340],-6.883
3,O=C(O[C@@H]1CN[C@H](C#Cc2cc3ncnc(Nc4ccc5c(cnn5Cc5cccc(F)c5)c4)c3s2)C1)N1CCCC1 [TCMDC-135355],-4.612
4,Cc1sc(C)c(C(F)(F)F)c1CNCCCNc1cc(=O)c2ccccc2[nH]1 [TCMDC-140766],-57.97
5,O=C(Nc1cccc(-c2cccc(-c3nc4ccc(C(F)(F)F)cc4[nH]3)c2)c1)c1csnn1 [TCMDC-136902],10.49
6,CCNC(=O)Nc1cccc(-c2ccc(-c3nc4cccc(C)c4[nH]3)s2)c1 [TCMDC-133169],-0.5138
7,Cc1cccc2[nH]c(-c3cccc(-c4cccc(NC(=O)c5csnn5)c4)c3)nc12 [TCMDC-136904],82.61
8,Cc1cccc(CNc2nc(C)cc(N[C@@H](Cc3ccccc3)C(=O)NCc3cccc(F)c3)n2)c1 [TCMDC-134887],21.53
9,CC(C)(Oc1c(C2CCN(CCCCNC(=O)c3ccc(-c4ccc(C#N)cc4)cc3)CC2)ccc2c1CCCC2)C(N)=O [TCMDC-134828],39.17
10,COc1ccc(C2(CNCC(O)c3cccc([N+](=O)[O-])c3)CCCC2)cc1OC (stereo not shown) [TCMDC-123699],30.43
11,CN(C)Cc1ccc2nc(-c3cccc(Cc4cc(Cl)ccc4OCc4ccc(Cl)cc4F)n3)[nH]c2c1 [TCMDC-136892],34.33
12,Cc1cc(Cl)ccc1NC(=O)NCCCCCN1CCC(c2c[nH]c3ccccc23)CC1 [TCMDC-139168],-22.23
13,CN1CCCC(COc2cc3c(cc2Br)CCN3C(=O)Nc2ccc(-c3ccncc3)c(Cl)c2)C1 (stereo not drawn) [TCMDC-139230],96.61
14,COC(=O)[C@@H](NC(=O)[C@H](CC(C)C)Nc1ccc(C#N)c2ccccc12)c1ccc(O)cc1 [TCMDC-136622],62.67
15,O=C1c2ccccc2CN1CCCN1CCC(Oc2ccc(F)cc2)CC1 [TCMDC-141252],-41.1
16,Cc1nc2nc(N)nc(N)c2c(C)c1Cc1ccccc1Cl [TCMDC-137668],-12.71
17,CC(=O)Nc1ccc(C(=O)Nc2cccc(-c3ccc(-c4nc5cc(F)ccc5[nH]4)s3)c2)cn1 [TCMDC-136833],-51.51
18,CN1CCC(N2CCN(Cc3cccc(-c4ccc(-c5nc6ccc(C(F)(F)F)cc6[nH]5)cc4)c3)CC2)CC1 [TCMDC-133842],104
19,COC1CCC(C(=O)Nc2ccc(-c3cccc(-c4nc5c(C)cccc5[nH]4)c3)cc2)CC1 (stereo not shown) [TCMDC-136859],-20.23
20,O=C(NCCCN1CCC(N2CCCCC2)CC1)c1ccc(N2CCOc3ccccc32)s1 [TCMDC-125271],84.69
21,CCOC(=O)c1ccc(NC(=O)Nc2ccc(-c3ccc(-c4nc5ccc(C(F)(F)F)cc5[nH]4)cc3)cc2)cc1 [TCMDC-133260],23.97
22,Cc1cc(N(C)CCCN(C)C)nc(Nc2ccc(Br)cc2)n1 [TCMDC-136888],36.7
23,CC12CCC(=O)N1C(C(=O)Nc1cccc(C(=O)Nc3cccc(C(F)(F)F)c3)c1)CS2 (stereo not shown) [TCMDC-125019],77

row,Compound,% Inhibition [%]
1,COc1cccc(Nc2nccc(NCC(O)c3ccc(C(F)(F)F)cc3)n2)c1 (stereo not shown) [TCMDC-136594],-17.97
2,COc1ccccc1CCNc1ncnc2c1[nH]c1ccc(F)cc12 [TCMDC-124556],39.14
3,CC(C)NC(=O)c1cccc(-c2ccc(OCCN3CCCC3c3cc4ccccc4[nH]3)cc2)c1 (stereo not shown) [TCMDC-134385],-6.463
4,O=C(Nc1ccc(-c2csc(-c3nc4ccccc4[nH]3)c2)cc1)Nc1ccc(Cl)c(Cl)c1 [TCMDC-133271],-42.33
5,Cc1cc(C(=O)NC2CCN(Cc3ccccc3)CC2)ccc1-c1nc2ccc(C(F)(F)F)cc2[nH]1 [TCMDC-140120],-4.747
6,Cc1c(S(=O)(=O)Nc2cccc(CCN3CCCCC3CCN3CCCC3)c2)sc2ccc(Cl)cc12 (stereo not drawn) [TCMDC-134097],7.809
7,CS(=O)(=O)Cc1cccc(Nc2ncc(Cl)c(Nc3cccnc3C(N)=O)n2)c1 [TCMDC-134166],-54.44
8,Cc1nc2nc(N)nc(N)c2c(C)c1Cc1ccc(C#N)cc1 [TCMDC-137653],-12.58
9,O=C(Nc1cccc(OC2CCN(Cc3ccc(F)cc3)CC2)c1)c1ccc(C(F)(F)F)cc1 [TCMDC-133734],-18.45
10,c1ccc(Oc2ccc(Nc3ccnc4cc(-c5cccc(CNCCN6CCOCC6)c5)ccc34)cc2)cc1 [TCMDC-138474],52.49
11,OC1(c2ccccc2)CCN(Cc2cccc(-c3c[nH]c4nc(NC5CCCC5)ncc34)c2)C1 (stereo not shown) [TCMDC-133775],-50.17
12,O=C(NCCCCCN1CCC(c2c[nH]c3ccccc23)CC1)Nc1ccc(I)c(Cl)c1 [TCMDC-139202],-23.12
13,COc1cc(NC(=O)Nc2cccc3ccccc23)c(OC)cc1Cl [TCMDC-123751],9.254
14,Cc1ccc(C)c2sc(N(CCCn3ccnc3)C(=O)c3ccco3)nc12 [TCMDC-124924],13.91
15,O=C(Nc1cccc(Cl)c1)N[C@H]1CCN(Cc2ccc(OCCCN3CCCCC3)cc2)C1 [TCMDC-141788],103.5
16,CC(C)Oc1ccc(C=CC(=O)Nc2noc3ccccc23)cc1 [TCMDC-125292],41.66
17,CC(C)NCc1cccc(-c2cccc(NC(=O)c3cccc(Cl)c3)c2)c1 [TCMDC-132658],93.91
18,CCCCOc1ccc(N2C(N)=NC(N)=NC2(C)C)cc1 [TCMDC-124279],-11.62
19,COc1ccc2nccc([C@@H](O)CN3CCC(CO)(NCc4cc5ccccc5o4)CC3)c2c1 [TCMDC-140494],12.97
20,CCCCCCN1CCN(Cc2cccc(NC(=O)c3cccc(OCC)c3)c2)CC1 [TCMDC-134614],-30.42
21,COc1ccc(CNCCc2cccs2)cc1-c1ccc(S(=O)(=O)NCCN2CCCC2)cc1 [TCMDC-132475],76.8
22,O=C(Nc1ccc(C(F)(F)F)cc1)NC1CCN(c2ccnc3cc(Cl)ccc23)C1 (stereo not shown) [TCMDC-133405],-22.97
23,CCn1c(-c2nonc2N)nc2c(C#CC(C)(C)O)ncc(OCCNCCc3ccc(OC)cc3)c21 [TCMDC-136364],100.7

row,Compound,% Inhibition [%]
1,CC(=O)c1sc(NC(=O)Nc2ccc(C)cc2C)nc1C [TCMDC-124895],-9.928
2,CCN(CC)CCN(Cc1ccc(-c2ccc(C(F)(F)F)cc2)cc1)C(=O)Cn1c(CCc2cccc(F)c2F)c(C)c(=O)c2ccccc21 [TCMDC-141313],76.85
3,Cc1cc(CNCCCCCCNCc2ccc(Cl)cc2)ccc1O [TCMDC-140414],43.51
4,CN(C)Cc1cccc(-c2ccc(NC(=O)c3ccc4c(=O)n(Cc5ccoc5)cnc4c3)cc2)c1 [TCMDC-132369],14.65
5,CN(CCCNC(=S)NC12CC3CC(CC(C3)C1)C2)CCCNc1ccnc2cc(Cl)ccc12 [TCMDC-137885],114.9
6,CC(C)CCN1CCC(Oc2ccc(NC(=O)c3cccs3)cc2Cl)CC1 [TCMDC-133974],92.16
7,CCCC1CCNC(C(O)c2ccnc3ccc(OC)cc23)C1 (stereo not shown) [TCMDC-138276],11.37
8,Cc1cc(C(=O)Nc2ccc3c(ccn3C3CCCN(Cc4ccc(C(F)(F)F)cc4F)CC3)c2)no1 (stereo not shown) [TCMDC-135088],41.42
9,COc1ccc2nccc([C@@H](O)CN3CCC(NCCOc4ccccc4[N+](=O)[O-])CC3)c2c1 [TCMDC-140711],39.45
10,Cc1cccc2[nH]c(-c3ccc(-c4ccc(NC(=O)NCc5ccc(F)cc5)cc4)cc3)nc12 [TCMDC-133302],17.3
11,N#Cc1ccc2c(c1)CCN(CCC1CCC(NC(=O)c3cccc(-c4ccc(F)cc4)c3)CC1)CC2 (stereo not shown) [TCMDC-139679],-51.12
12,CC(=O)C1(c2ccccc2)CCN(CCC2(c3ccc(Cl)c(Cl)c3)CN(C(=O)C3CCCC3)CCO2)CC1 (stereo not shown) [TCMDC-135325],-42.49
13,COc1ccc(CCNCCCCNCCc2ccc(OC)c3ccccc23)c2ccccc12 [TCMDC-137961],106.4
14,CCCCCCCc1c(C)[nH]c2cccc(OC)c2c1=O [TCMDC-138014],32.1
15,Clc1ccc(-c2cc(-c3csc(Nc4ccncc4)n3)on2)cc1 [TCMDC-135160],-12.1
16,O=C(CCN1C(=O)c2ccccc2C1=O)N1CCN(CC=Cc2ccccc2)CC1 [TCMDC-125744],5.299
17,O=C(/C=C/c1cccc(Cl)c1)Nc1ccc2nc(CN3CCCC3)ccc2c1 [TCMDC-135628],-49.28
18,O=C(NC1CCN(Cc2ccccc2)CC1)c1cc(-c2cccnc2)nc2ccc(Cl)cc12 [TCMDC-125223],-0.2191
19,CCn1c(-c2cc(C)on2)nc2cnc(Oc3ccc(C(=O)N4CC(=O)N(C)C4C(C)(C)C)cc3)cc21 (stereo not shown) [TCMDC-134940],2.551
20,CN1CCN(c2cc3c(cc2Cl)CCN3C(=O)Cc2ccc(Cl)c(NC(=O)Nc3cccc([N+](=O)[O-])c3)c2)CC1 [TCMDC-139473],-0.749
21,CCOC(=O)C(CO)NC(=O)c1ccc([N+](=O)[O-])o1 (stereo not shown) [TCMDC-131608],22.85
